Assay [1] in a line: ATG_CRE_CIS: Attagene CIS-FACTORIAL HepG2 Assay for human cAMP Responsive Element (CRE) binding protein 3 (AID 2282926). The conditions noted are these: HepG2 CRE cis-reporter, Attagene multiplexed mRNA; actives raise or lower the signal. The essentials: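 Capillary electrophoresis of 6-FAM-labelled, HpaI-digested PCR products quantified reporter transcripts. These came from HepG2 transiently transfected with cis-element reporters and exposed to test chemicals for 24 hours, with DMSO defining baseline activity.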

Assay [2] has as its target CCAAT/enhancer-binding protein beta (Homo sapiens) (UniProt P17676). In words: ATG_C_EBP_CIS: Attagene CIS-FACTORIAL HepG2 Assay for human CCAAT/Enhancer Binding Protein (C/EBP) beta (AID 2282927). As to conditions: HepG2 Attagene cis-factorial transcription factor reporter; actives raise or lower the signal. The essentials:
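HepG2 transiently transfected with multiplexed reporter units under cis-regulatory promoters reporting endogenous C/EBPb activity. After 24 h exposure, reporter mRNA assayed by RT-PCR, fluorescent labelling, HpaI digestion and capillary electrophoresis; bidirectional fitting versus DMSO.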

Assay [3] can be described thus: ATG_CMV_CIS: Attagene CIS-FACTORIAL HepG2 Assay for human CMV (Internal Marker) (AID 2282928).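 Note: endpoint acts as a background internal control marker rather than a target.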 As to conditions: HepG2 CMV promoter reporter, transcription factor profiling; actives raise or lower the signal. The essentials: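 Fluorescence intensity of RT-PCR-derived reporter fragments, resolved by capillary electrophoresis, gives the signal. HepG2 liver cells bearing transfected cis-element reporters were treated 24 h; activity in either direction was fit relative to DMSO-treated controls.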

A short description of assay [4]: ATG_DR4_LXR_CIS: Attagene CIS-FACTORIAL HepG2 Assay for human Liver X Receptor (LXR), DR4 submotif (AID 2282929). As to conditions: HepG2 Attagene DR4 cis-reporter, mRNA transcription; actives raise or lower the signal. The essentials: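 Measures endogenous transcription factor activity via a DR4-driven reporter transcript in human HepG2 cells. Compounds incubated 24 h; mRNA quantified by RT-PCR and capillary electrophoresis, analysed as gain or loss of signal versus DMSO.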

The nature of assay [5]: ATG_AP_1_CIS: Attagene CIS-FACTORIAL HepG2 Assay for human Activator Protein 1 (AP-1) (AID 2282931). The conditions noted are these: HepG2 Attagene cis-factorial AP-1 reporter mRNA; actives raise or lower the signal. In a few lines: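 Bidirectional concentration-response fitting against DMSO controls. Underlying signal: reporter mRNA from cis-promoter constructs in transiently transfected HepG2, measured after 24 h by RT-PCR and capillary electrophoresis.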

A short description of assay [6]: ATG_AP_2_CIS: Attagene CIS-FACTORIAL HepG2 Assay for human Activator Protein 2 (AP-2) (AID 2282932). The conditions noted are these: HepG2 AP-2 cis-reporter, Attagene transcription factor profiling; actives raise or lower the signal. In a few lines:
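Liver-derived HepG2 line, cis-reporter system measuring endogenous factors; 24 h dosing; reporter mRNA detected by fluorescent RT-PCR and capillary electrophoresis.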

Assay [7] can be described thus: ATG_BRE_CIS: Attagene CIS-FACTORIAL HepG2 Assay for human Bone Morphogenetic Protein (BMP) Response Element (BRE) (AID 2282933). The conditions noted are these: HepG2 BMP response element reporter, Attagene transcription factor profiling; actives raise or lower the signal. The essentials: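 Transient MRTU transfection of human HepG2 liver cells; 24 h compound treatment; total RNA isolated, reverse-transcribed, PCR-amplified, 6-FAM labelled, HpaI-cut, capillary electrophoresis. DMSO = negative control/baseline, bidirectional fit.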

Assay [8] deals with Retinoic acid receptor alpha (Homo sapiens) (UniProt P10276). The experiment in a line: ATG_DR5_RAR_CIS: Attagene CIS-FACTORIAL HepG2 Assay for human Retinoic Acid Receptor Alpha (RARE), DR5 submotif (AID 2282934).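 For AC50: reporter responds to endogenous RAR alpha beta and gamma in HepG2 not RARA alone.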 The conditions noted are these: HepG2 Attagene cis-factorial RARE DR5 reporter, mRNA; actives raise or lower the signal. The essentials:
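HepG2 cells transiently transfected with multiplexed reporter units; DR5 cis-element drives reporter through endogenous transcription factors. After 24 h dosing, reporter mRNA quantified by RT-PCR, fluorescent labeling, HpaI digestion and capillary electrophoresis; bidirectional fitting versus DMSO.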

Assay [9] deals with Transcription factor E2F1 (Homo sapiens) (UniProt Q01094). The experiment in a line: ATG_E2F_CIS: Attagene CIS-FACTORIAL HepG2 Assay for human E2F Transcription Factor 1 (AID 2282935). As to conditions: HepG2 Attagene cis-reporter, E2F reporter RNA transcripts; actives raise or lower the signal. In a few lines:
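Liver-derived HepG2 cells expressing transfected promoter-driven reporter units received test chemical for 24 hours. Signal gains or losses were fitted bidirectionally against DMSO.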

Assay [10] concerns the target Aryl hydrocarbon receptor (Homo sapiens) (UniProt P35869). In words: ATG_Ahr_CIS: Attagene CIS-FACTORIAL HepG2 Assay for human Aryl Hydrocarbon Receptor (Ahr) (AID 2282930). The conditions noted are these: HepG2 AhR cis-factorial reporter transcription; actives raise or lower the signal. The essentials: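 HepG2 cells transiently transfected with cis-element-driven multiplexed reporter units; endogenous AhR activity read as reporter mRNA 24 h after dosing, via RT-PCR, 6-FAM labelling, HpaI digestion and capillary electrophoresis. Bidirectional fit relative to DMSO.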

Calls of active or inactive are those of the source. Rule for the calls: active = hit-call score of the fitted dose curve at least 0.9, where 1 is the maximum; inactive = score below 0.9.

Sequence of CCAAT/enhancer-binding protein beta (Homo sapiens) (P17676 whole entry, looked up): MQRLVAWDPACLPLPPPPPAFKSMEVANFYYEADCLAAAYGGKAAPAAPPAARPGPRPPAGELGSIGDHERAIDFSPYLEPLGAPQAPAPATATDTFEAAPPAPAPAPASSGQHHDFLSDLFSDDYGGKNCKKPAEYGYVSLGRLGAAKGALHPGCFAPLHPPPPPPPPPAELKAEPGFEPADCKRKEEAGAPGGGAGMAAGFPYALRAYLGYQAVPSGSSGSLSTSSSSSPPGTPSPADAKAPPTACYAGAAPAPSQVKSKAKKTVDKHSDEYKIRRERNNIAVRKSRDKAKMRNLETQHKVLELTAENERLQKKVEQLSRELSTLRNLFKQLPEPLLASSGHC
Sequence of Aryl hydrocarbon receptor (Homo sapiens) (P35869 whole entry, looked up): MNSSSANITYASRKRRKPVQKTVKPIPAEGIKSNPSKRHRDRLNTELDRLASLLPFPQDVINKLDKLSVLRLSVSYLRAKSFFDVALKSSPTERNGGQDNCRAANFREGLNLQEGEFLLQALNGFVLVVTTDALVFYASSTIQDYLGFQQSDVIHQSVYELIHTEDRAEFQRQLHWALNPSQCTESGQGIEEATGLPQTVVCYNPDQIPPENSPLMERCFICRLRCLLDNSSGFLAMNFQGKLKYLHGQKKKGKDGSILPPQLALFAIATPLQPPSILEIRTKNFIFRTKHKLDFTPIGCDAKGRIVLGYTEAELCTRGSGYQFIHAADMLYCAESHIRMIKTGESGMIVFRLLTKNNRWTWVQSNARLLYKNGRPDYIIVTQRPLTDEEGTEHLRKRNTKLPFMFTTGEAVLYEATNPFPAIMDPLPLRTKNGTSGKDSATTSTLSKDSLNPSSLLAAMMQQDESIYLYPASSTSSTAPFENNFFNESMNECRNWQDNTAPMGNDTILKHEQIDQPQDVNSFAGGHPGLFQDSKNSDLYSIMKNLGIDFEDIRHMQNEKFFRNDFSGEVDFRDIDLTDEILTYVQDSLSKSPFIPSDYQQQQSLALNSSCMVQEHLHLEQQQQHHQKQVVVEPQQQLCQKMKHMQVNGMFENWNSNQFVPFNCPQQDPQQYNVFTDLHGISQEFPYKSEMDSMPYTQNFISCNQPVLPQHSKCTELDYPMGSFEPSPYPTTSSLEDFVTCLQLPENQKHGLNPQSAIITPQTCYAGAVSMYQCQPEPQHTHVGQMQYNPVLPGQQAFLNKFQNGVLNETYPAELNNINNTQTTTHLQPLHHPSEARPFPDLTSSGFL
Sequence of Transcription factor E2F1 (Homo sapiens) (Q01094 whole entry, looked up): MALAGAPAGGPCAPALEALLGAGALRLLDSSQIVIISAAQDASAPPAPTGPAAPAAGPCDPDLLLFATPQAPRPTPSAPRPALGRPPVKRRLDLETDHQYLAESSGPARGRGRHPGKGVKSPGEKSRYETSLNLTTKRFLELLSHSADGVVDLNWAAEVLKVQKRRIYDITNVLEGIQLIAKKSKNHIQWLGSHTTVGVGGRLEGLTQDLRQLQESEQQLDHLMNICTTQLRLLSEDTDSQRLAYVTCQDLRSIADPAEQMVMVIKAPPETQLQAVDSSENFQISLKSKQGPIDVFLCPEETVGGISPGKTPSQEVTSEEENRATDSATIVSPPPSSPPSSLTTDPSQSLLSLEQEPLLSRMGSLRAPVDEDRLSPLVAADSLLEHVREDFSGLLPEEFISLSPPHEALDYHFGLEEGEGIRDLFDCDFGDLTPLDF
Sequence of Retinoic acid receptor alpha (Homo sapiens) (P10276 whole entry, looked up): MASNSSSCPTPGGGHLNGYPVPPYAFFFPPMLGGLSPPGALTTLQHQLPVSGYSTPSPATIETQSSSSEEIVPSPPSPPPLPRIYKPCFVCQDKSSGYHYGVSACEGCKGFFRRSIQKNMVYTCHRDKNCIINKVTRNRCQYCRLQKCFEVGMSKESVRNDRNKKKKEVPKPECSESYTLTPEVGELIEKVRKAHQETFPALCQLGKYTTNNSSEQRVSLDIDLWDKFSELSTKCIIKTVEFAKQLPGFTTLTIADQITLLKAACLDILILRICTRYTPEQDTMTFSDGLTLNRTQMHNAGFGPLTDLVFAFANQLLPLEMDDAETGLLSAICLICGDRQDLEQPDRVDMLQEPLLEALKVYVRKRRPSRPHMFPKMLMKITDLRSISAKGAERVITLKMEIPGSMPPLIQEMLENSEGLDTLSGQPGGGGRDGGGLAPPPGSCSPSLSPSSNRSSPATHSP

For the compound `CC1(C)O[C@@H]2[C@@H](CO[C@@]3(COS(N)(=O)=O)OC(C)(C)O[C@@H]23)O1`, the compound was called inactive in assay [1], in assay [2], in [3], in [4], in [5] and in assay [6]. Moreover, the call in assay [7], in assay [8] and in assay [9] was inactive.

With `C=Cc1ccc(C(C)(C)C)cc1`, the outcome in assay [1], in [2], in assay [3], in assay [4], in [5] and in [6] was inactive. Moreover, the call in assay [7] and in [9] was inactive. Also, the AC50 in assay [8] was 76.1 µM (active).

Consider `Cc1ccc(S(N)(=O)=O)cc1`, for which the compound was called inactive in assay [1], in assay [2], in assay [3], in assay [4], in [5] and in [6]. The result in assay [7], in assay [8] and in assay [9] was inactive.

With `CC(C)=CCCC(C)CCOC=O` (stereo not drawn), the compound was classed as inactive in [1], in assay [2], in assay [3], in [4], in assay [5] and in [6]. Also, the compound was called inactive in assay [7], in assay [8] and in assay [9].

On to `C=C(C)C(=O)OCCOCCOCCOC(=O)C(=C)C`, for which the call in [1], in [2], in [3], in [4], in [5] and in assay [6] was inactive. Further, the outcome in assay [7] and in assay [9] was inactive.

Regarding `OCCOCCN1CCN(C2=Nc3ccccc3Sc3ccccc32)CC1`, the call in assay [1], in assay [2], in assay [4], in assay [5], in assay [6] and in assay [7] was inactive. Further, the result in assay [8] and in assay [9] was inactive. In addition, the AC50 in assay [3] was 135 µM (active).

With `COc1cc(C(C)C)ccc1C`, the call in [1], in assay [2], in assay [3], in assay [4], in [6] and in assay [7] was inactive. In addition, the result in assay [9] was inactive.

On to `C=C(C#N)C(=O)OCC`, for which the AC50 in [2] was 154 µM (active); in [4], 158 µM (active). Besides, the outcome in assay [3], in assay [10], in assay [5], in assay [6], in assay [7] and in assay [8] was inactive. Besides, in assay [9], the compound was called inactive.

For `Cc1cc(S(=O)(=O)O)ccc1N=Nc1c(O)ccc2ccccc12`, the compound was called inactive in assay [1], in assay [2], in [3], in assay [4], in [5] and in [6]. Besides, the result in assay [7] and in [9] was inactive.

Turning to `CC(C)C(OC(=O)c1ccccc1)C(C)(C)COC(=O)c1ccccc1` (stereo not drawn), the result in assay [1], in assay [2], in assay [3], in [4], in assay [5] and in assay [6] was inactive. Further, the outcome in assay [7], in [8] and in assay [9] was inactive.

For `CCOc1ccc(NC(=O)CC(C)=O)cc1`, the outcome in assay [1], in assay [2], in assay [3], in assay [4], in assay [5] and in [6] was inactive. The compound was called inactive in [7], in assay [8] and in assay [9].

As to `CCc1cc(C(C)(C)C)c(O)c(C(C)(C)C)c1`, the compound was called inactive in [1], in assay [2], in assay [6], in assay [7] and in [9]. For the same compound, the concentration at half-maximal activity (AC50) is 53.9 µM (active) in assay [3], 23.2 µM (active) in assay [4], 63.7 µM (active) in [5] and 5.23 µM (active) in assay [8].

With `CCC(=O)OCCOc1ccccc1`, the result in assay [2], in assay [3], in assay [4], in assay [10], in [5] and in assay [6] was inactive. For the same compound, the compound was classed as inactive in [7], in [8] and in assay [9].

`C[Si]1(C)O[Si](C)(C)O[Si](C)(C)O1`: the outcome in [2], in [3], in [4], in [10], in assay [6] and in assay [7] was inactive. Also, the compound was classed as inactive in [8] and in assay [9].

Take `CCCCCC(C=O)=Cc1ccccc1`: the outcome in assay [2], in assay [3], in assay [4], in assay [10], in [5] and in assay [6] was inactive. In addition, the call in assay [7], in assay [8] and in assay [9] was inactive.

Turning to `CC1C2CC(CC2C2CCCC(O)C2)C1(C)C` (stereo not drawn), the result in assay [2], in assay [3], in assay [4], in [10], in assay [5] and in assay [6] was inactive. Moreover, the compound was classed as inactive in assay [7], in [8] and in [9].

Regarding `CC(=O)Nc1ccc(C(=O)CCl)cc1`, the outcome in assay [2], in [3], in assay [10], in assay [7], in [8] and in assay [9] was inactive. Also, the concentration at half-maximal activity (AC50) in [4] was 12.9 µM (active); in [5] it was 56.5 µM (active); in assay [6] it was 7.19 µM (active).

In general, AC50 refers to the concentration at which the activity in the assay is half-maximal.

For the origin of these results see PubChem BioAssay (EPA / NIEHS).
